PubChem BioAssay (NCATS)
Results filed as inconclusive are left out. A call without a number means that no potency is given here. Unmarked numbers belong to inactive results. Active and inactive are the calls of the source. Calls come from the whole dose curve; as a rule, active = well fitted cell-killing curve with a large enough effect; inconclusive = small, poorly fitted or top-dose-only effect, or effect the other way; inactive = flat fitted curve, though single readings scatter.

system: CAOV3; test: Primary qHTS to identify gynecologic anti-cancer compounds using libraries of approved drugs and bioactive compounds (AID 1345084); conditions: Gynecologic cancer cell panel viability, ATPlite luminescence, 48 h; series mostly up to 57.5 µM; note: nearly all actives have a fitted effect of over 55% in size
Outline: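 Cell viability after 48 h drug treatment, ATPlite luminescence readout; five doses.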

| Compound | activity change, negative = cytotoxicity | Potency |
| --- | --- | --- |
| C[C@@H]1O[C@@H](O[C@H]2[C@@H](OC(=O)[C@]34CCC(C)(C)CC3C3=CCC5[C@@]6(C)C[C@H](O)[C@H](O[C@@H]7O[C@H](C(=O)O)[C@@H](O)[C@H](O)[C@H]7O)[C@@](C)(C(=O)O)C6CC[C@@]5(C)[C@]3(C)CC4)OC[C@H](O)[C@@H]2O)[C@H](O)[C@H](O)[C@H]1O[C@@H]1OC[C@@H](O)[C@H](O)[C@H]1O (stereo partly specified) | 24.8% [at 11.6 µM] |  |
| CC12CCC(C(OC3OC(COC4OCC(O)(CO)C4O)C(O)C(O)C3O)C1)C(C)(C)O2 (stereo unspecified) |  | inactive |
| O=C(/C=C\c1ccc(O)cc1)N[C@@H](Cc1ccc(O)cc1)C(=O)O |  | inactive |
| O=C(O)c1cccc(S(=O)(=O)N2CCc3ccccc3C2)c1 |  | inactive |
| C[C@@H]1O[C@@H](O[C@H]2[C@H](O)[C@@H](O[C@@H]3O[C@H](CO)[C@@H](O)[C@H](O[C@@H]4O[C@H](CO)[C@@H](O)[C@H](O)[C@H]4O)[C@H]3O)[C@H](O[C@H]3CC[C@@]4(C)C(=CC[C@@H]5C4CC[C@@]4(C)C5C[C@@H]5OC6(CC[C@@](C)(CO[C@@H]7O[C@H](CO)[C@@H](O)[C@H](O)[C@H]7O)O6)[C@@H](C)[C@@H]54)C3)O[C@@H]2CO)[C@H](O)[C@H](O)[C@H]1O (stereo partly specified) | -0.0617% [at 6.55 µM] |  |
| COc1ccc(/C=C/C(=O)O[C@H]2[C@H](O[C@H]3[C@@H]4C=CO[C@@H](O[C@@H]5O[C@H](CO)[C@@H](O)[C@H](O)[C@H]5O)[C@@H]4[C@@]4(CO)O[C@@H]34)O[C@@H](C)[C@H](O)[C@H]2OC(C)=O)cc1 |  | inactive |
